The values below come from PubChem BioAssay (NCATS).

Results filed as inconclusive are left out. A call without a number means that no potency is given here. Activity calls are given as the source filed them. Calls come from the whole dose curve; as a rule, active = well fitted cell-killing curve with a large enough effect; inconclusive = small, poorly fitted or top-dose-only effect; inactive = flat fitted curve, though single readings scatter.
Potency is the fitted concentration of half-maximal effect.

A short description of this test: Cell Viability - LYMP2-009 (AID 968).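 Note: cells exposed to compound for 24 h at 37 °C; nearly all actives have a fitted effect of over 55% in size.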 The note with it: LYMP2-009 lymphoblastoid cell viability; series mostly up to 92.2 µM. The text has this:
NIH Chemical Genomics Center [NCGC]
NIH Molecular Libraries Screening Centers Network [MLSCN]
National Institutes of Environmental Health Sciences [NIEHS]
National Toxicology Program [NTP]
We have developed a 1536-well cell-based assay for quantitative high throughput screening (qHTS) against a number of cell lines to determine in vitro cytotoxicity of small molecules. This particular assay uses a human lymphoblastoid cell line (LYMP2-009) purchased from Coriell Institute for Medical Research.
NCGC Assay Protocol Summary:
The CellTiter-Glo luminescent cell viability assay (Promega) is a homogeneous method to measure the number of viable cells in culture. The end point readout of this assay is based on quantitation of intracellular ATP, an indicator of metabolic activity, using the luciferase reaction. Luciferase catalyzes the oxidation of beetle Luciferin to oxyluciferin and light in the presence of ATP. The luminescent signal is proportional to amount of ATP present.
Using the CellTiter-Glo luminescent cell viability assay, the amount of cellular ATP was measured in the lymphoblastoid cell line with complete culture medium following compound treatment for 24 hours. The assay was performed in opaque white Kalypsys 1536-well plates. In the screen, tetraoctylammonium bromide was used as positive control. Library compounds were measured for their ability to cause acute toxicity in the cell line, as reflected by a decrease in intracellular ATP levels, in a concentration-dependent manner. […] AC50 values were determined from concentration-response data modeled with the standard Hill equation.
qHTS protocol for CellTiter Glo lymphoblastoid cellular assay
[Step] [Parameter] [Value] [Description]
1. Reagent; 5 uL; 2500 lymphoblastoid cells/well
2. Time; 5 hr; 37 C incubation
4. Controls; 23 nL; Tetraoctylammonium bromide 6.4pM to 92 uM
5. Time; 24 hr; 37 C incubation
6. Reagent; 5 uL; CellTiter Glo reagent
7. Time; 30 min; Room Temperature
8. Detection; Luminescence; Viewlux plate reader
Keywords: cell viability, cytotoxicity, lymphoblastoid cell line, luminescence, NTPHTS, NTPHTS_NCGC, NIEHS, DSSTox, MLSMR, MLSCN, NIH Roadmap, qHTS, NCGC
On to `Clc1ccc(C(Cl)(Cl)Cl)cc1Cl`, for which the Potency result is “inactive”.

Regarding `CN(C)c1ccccc1`, the Potency result is “inactive”.

Consider `COc1ccc(C=O)cc1`, for which the Potency entry is “inactive”.

For `N#C/C(N)=C(/N)C#N`, the Potency entry was “inactive”.

On to `O=[N+]([O-])c1cc(Cl)c(Cl)c(Cl)c1`, for which the Potency entry is “inactive”.

In the case of `OCCCCO`, the Potency result is “inactive”.

For `ClCC(Cl)CCl`, the Potency result was “inactive”.

In the case of `O=Cc1ccc(Cl)cc1Cl`, the Potency result was “inactive”.

Turning to `Cc1ccc(N)cc1C`, the Potency result was “inactive”.

Take `O=[N+]([O-])c1ccccc1O`: the Potency result is “inactive”.

In the case of `Nc1cccc(Cl)c1`, the Potency entry was “inactive”.

Regarding `Clc1ccc(Cl)c(Cl)c1`, the Potency entry is “inactive”.

Regarding `c1ccc(OCC2CO2)cc1` (stereo not given), the Potency result was “inactive”.

As for `Cl/C=C/Cl`, the Potency entry is “inactive”.

For `ClC(Cl)c1ccccc1`, the Potency result is “inactive”.

Consider `CC(C)OC(=O)Cc1ccccc1`, for which the Potency entry is “inactive”.

Regarding `CN(C)C(=O)Nc1cccc(C(F)(F)F)c1`, the Potency result is “inactive”.

As to `O=[N+]([O-])c1cccc(CCl)c1`, the Potency was 79.4 µM (active).

As for `Nc1ccc(Cl)c(Cl)c1`, the Potency entry was “inactive”.

In the case of `O=[N+]([O-])c1cccc2c([N+](=O)[O-])cccc12`, the Potency entry is “inactive”.

For `Brc1cccc(-c2ccccc2)c1`, the Potency entry is “inactive”.

As to `O=C(Cl)OCc1ccccc1`, the Potency result was “inactive”.

Consider `CC(Cl)CCl` (stereo not given), for which the Potency result was “inactive”.

In the case of `ClC=CCl`, the Potency result was “inactive”.

For the molecule `ClCCOCOCCCl`, the Potency entry was “inactive”.

In the case of `ClP(Cl)(Cl)(Cl)Cl`, the Potency entry is “inactive”.

On to `Cl/C=C/CCl`, for which the Potency result is “inactive”.

Regarding `Nc1cc(Cl)cc(C(=O)O)c1Cl`, the Potency result is “inactive”.

Turning to `CC1CC(=O)O1` (stereo not given), the Potency entry was “inactive”.

In the case of `C(CCOCC1CO1)COCC1CO1` (stereo not given), the Potency result was “inactive”.

On to `CCOC(=O)CBr`, for which the Potency result is “inactive”.

In the case of `O=[N+]([O-])CCO`, the Potency result is “inactive”.

Consider `Cc1ccc(N)c(N)c1`, for which the Potency was 25.1 µM (active).

Take `COc1cc(-c2ccc(N)c(OC)c2)ccc1N`: the Potency entry is “inactive”.

Regarding `S=C1NCCN1`, the Potency result was “inactive”.

Take `CCCCCc1cc(O)cc(O)c1`: the Potency entry was “inactive”.

As for `CC(C)(OOC(C)(C)c1ccccc1)c1ccccc1`, the Potency result is “inactive”.

On to `CN(C)c1ccc(N)cc1`, for which the Potency is 50.1 µM (active).

Turning to `CCOP(=S)(OCC)SCCSCC`, the Potency result is “inactive”.

`C=CC=O`: the Potency entry was “inactive”.
